7 compounds from PubChem BioAssay (EPA / NIEHS) can be followed below.

A short description of test [1]: ATG_TAL_CIS: Attagene CIS-FACTORIAL HepG2 Assay for human TAL Basal Promoter (AID 2282966; active means hit-call score of the fitted dose curve at least 0.9, where 1 is the maximum; inactive means score below 0.9;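 further: background control endpoint measuring basal TAL promoter reporter mRNA not a specific factor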). Conditions: HepG2 Attagene cis-factorial TAL promoter reporter; actives raise or lower the signal. An outline of the steps: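 Endogenous transcription-factor activity is sensed in HepG2 cells through transfected cis-promoter reporter constructs. After 24 h dosing, reporter transcripts are quantified by RT-PCR and capillary electrophoresis. Gain or loss of signal is fitted relative to DMSO.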

Test [2] in a line: ATG_TGFb_CIS: Attagene CIS-FACTORIAL HepG2 Assay for human Transforming Growth Factor (TGF) (AID 2282967; active means hit-call score of the fitted dose curve at least 0.9, where 1 is the maximum; inactive means score below 0.9). Conditions: HepG2 Attagene CIS TGFb reporter, mRNA transcription; actives raise or lower the signal. An outline of the steps:
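Liver HepG2 line, cis-factorial reporter panel, 24 h dosing. Quantitation: RT-PCR products labeled with 6-FAM, cut with HpaI, resolved by capillary electrophoresis; DMSO-referenced bidirectional analysis.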

A short description of test [3]: ATG_VDRE_CIS: Attagene CIS-FACTORIAL HepG2 Assay for human Vitamin D Receptor Element (VDRE) (AID 2282968; active means hit-call score of the fitted dose curve at least 0.9, where 1 is the maximum; inactive means score below 0.9). The note with it: HepG2 VDRE cis-reporter transcription, actives raise or lower the signal. An outline of the steps:
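Transfected HepG2 reporter cells, chemical treatment 24 h. RNA isolated, cDNA amplified with reporter-specific primers, products analysed by capillary electrophoresis. Endpoint fitted in both directions versus DMSO.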

The target in test [4] is Nuclear receptor subfamily 1 group I member 3 (Homo sapiens) (UniProt Q14994). Put plainly: ATG_CAR_TRANS: Attagene TRANS-FACTORIAL HepG2 Assay for human Constitutive Androstane Receptor (CAR) (AID 2282969).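 Further: activators raise reporter mRNA above DMSO so AC50 marks induction.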 The note with it: HepG2 Attagene TRANS-FACTORIAL CAR reporter. An outline of the steps: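 Steps: transient transfection of HepG2 with multiple GAL4-UAS reporter units; 24 h compound incubation; RNA isolation, RT-PCR, 6-FAM primer extension, HpaI digest; capillary electrophoresis. Gain-of-signal relative to DMSO negative control.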

Test [5] is described as follows: ATG_GAL4_TRANS: Attagene TRANS-FACTORIAL HepG2 Assay for GAL4 (Internal Marker) (AID 2282976). Conditions: HepG2 Attagene TRANS GAL4 internal marker reporter. An outline of the steps: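 Fluorescence from capillary electrophoresis of labelled RT-PCR products quantifies reporter mRNA induction after 24 h dosing of HepG2 cells carrying transfected GAL4-UAS reporter transcription units. Vehicle DMSO serves as baseline.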

Test [6] has as its target Glucocorticoid receptor (Homo sapiens) (UniProt P04150). Put plainly: ATG_GR_TRANS: Attagene TRANS-FACTORIAL HepG2 Assay for human Glucocorticoid Receptor (GR) (AID 2282978).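 Further: activators score as hits since higher reporter transcript over DMSO is fitted.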 Conditions: HepG2 Attagene TRANS GR reporter, mRNA transcription. An outline of the steps:
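In this trans-factorial format, exogenous NR-GAL4 chimeric proteins in transfected HepG2 cells regulate GAL4-UAS reporter transcription. After 24 h treatment, reporter mRNA induction relative to DMSO is read by RT-PCR and capillary electrophoresis.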

Test [7] has as its target Oxysterols receptor LXR-alpha (Homo sapiens) (UniProt Q13133). Put plainly: ATG_LXRa_TRANS: Attagene TRANS-FACTORIAL HepG2 Assay for human Liver X Receptor alpha (LXRa) (AID 2282980). Conditions: HepG2 Attagene TRANS reporter, LXRa transactivation. Summed up: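 Transient HepG2 transfectants, 24 h dosing, RT-PCR/CE mRNA reporter quantitation; gain-of-signal vs DMSO.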
The target in test [8] is Oxysterols receptor LXR-beta (Homo sapiens) (UniProt P55055). Nature of the test: ATG_LXRb_TRANS: Attagene TRANS-FACTORIAL HepG2 Assay for human Liver X Receptor beta (LXRb) (AID 2282981). The note with it: HepG2 Attagene TRANS GAL4-LXRb reporter, mRNA. An outline of the steps: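 Liver-derived HepG2 cells transfected with Gal4-responsive reporters were dosed for 24 h. Activation was scored as rise in reporter mRNA, by RT-PCR and capillary electrophoresis, above DMSO baseline.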
Oxysterols receptor LXR-beta (Homo sapiens), sequence (P55055 whole entry, looked up, the tested form may be a part): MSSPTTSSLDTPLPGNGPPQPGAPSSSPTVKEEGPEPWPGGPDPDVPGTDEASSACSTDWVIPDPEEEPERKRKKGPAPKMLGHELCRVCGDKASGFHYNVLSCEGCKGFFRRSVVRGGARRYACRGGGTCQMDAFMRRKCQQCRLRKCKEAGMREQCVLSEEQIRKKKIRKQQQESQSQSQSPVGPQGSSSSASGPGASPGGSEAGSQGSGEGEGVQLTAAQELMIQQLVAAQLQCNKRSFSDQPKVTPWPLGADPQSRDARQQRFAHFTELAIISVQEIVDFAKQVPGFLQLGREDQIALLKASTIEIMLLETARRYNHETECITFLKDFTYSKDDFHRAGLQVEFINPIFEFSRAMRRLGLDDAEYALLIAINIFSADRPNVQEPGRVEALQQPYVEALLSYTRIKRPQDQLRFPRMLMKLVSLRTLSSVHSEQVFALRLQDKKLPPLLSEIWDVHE

In test [9] the target is Hepatocyte nuclear factor 4-alpha (Homo sapiens) (UniProt P41235). Put plainly: ATG_HNF4a_TRANS: Attagene TRANS-FACTORIAL HepG2 Assay for human Hepatocyte Nuclear Factor 4 alpha (HNF4a) (AID 2282982). Conditions: HepG2 HNF4a transactivation reporter, mRNA readout. An outline of the steps:
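Using HepG2 liver cells transfected with GAL4-UAS reporter units, chemical-induced mRNA increases were assessed after 24 hours. Fluorescent RT-PCR fragments were separated by capillary electrophoresis and compared with DMSO negative controls.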

The nature of test [10]: ATG_M_06_TRANS: Attagene TRANS-FACTORIAL HepG2 Assay for M06 Transcription Factor (Internal Marker) (AID 2282983).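 Further: reporter transcript level by RT-PCR then capillary electrophoresis fluorescence.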 The note with it: HepG2 Attagene TRANS M06 internal marker reporter. An outline of the steps: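 Human liver HepG2 cells bearing transiently transfected chimeric NR-GAL4 reporter units were treated with chemicals for 24 h. Total RNA was reverse-transcribed, reporter sequences amplified and labelled, then quantified by capillary electrophoresis. Activity was fitted upward relative to DMSO.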

Test [11] is described as follows: ATG_M_32_TRANS: Attagene TRANS-FACTORIAL HepG2 Assay for M32 Transcription Factor (Internal Marker) (AID 2282984).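 Further: transcript level of a background control reporter unit measured by RT-PCR and capillary electrophoresis.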 Conditions: HepG2 Attagene TRANS M32 internal marker reporter. An outline of the steps: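 Fluorescence-detected mRNA induction, HepG2 liver cells, 24 h after dosing. Multiple GAL4-UAS reporter units introduced by transient transfection; background-control endpoint analysed for gain of signal against DMSO.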

The target of test [12] is Transcriptional activator Myb (Homo sapiens) (UniProt P10242). Nature of the test: ATG_Myb_CIS: Attagene CIS-FACTORIAL HepG2 Assay for human Myeloblastosis (Myb) Proto-Oncogene Transcription Factor (AID 2282986; active means hit-call score of the fitted dose curve at least 0.9, where 1 is the maximum; inactive means score below 0.9). The note with it: HepG2 Attagene CIS-FACTORIAL Myb reporter transcription; actives raise or lower the signal. Summed up: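 Steps: transfect HepG2 with cis-regulated reporter units; dose with chemical for 24 h; isolate RNA, reverse-transcribe, PCR-amplify and FAM-label reporter sequences; digest with HpaI; resolve by capillary electrophoresis. Activity fitted in both directions relative to DMSO.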
Transcriptional activator Myb (Homo sapiens), sequence (P10242 whole entry, looked up): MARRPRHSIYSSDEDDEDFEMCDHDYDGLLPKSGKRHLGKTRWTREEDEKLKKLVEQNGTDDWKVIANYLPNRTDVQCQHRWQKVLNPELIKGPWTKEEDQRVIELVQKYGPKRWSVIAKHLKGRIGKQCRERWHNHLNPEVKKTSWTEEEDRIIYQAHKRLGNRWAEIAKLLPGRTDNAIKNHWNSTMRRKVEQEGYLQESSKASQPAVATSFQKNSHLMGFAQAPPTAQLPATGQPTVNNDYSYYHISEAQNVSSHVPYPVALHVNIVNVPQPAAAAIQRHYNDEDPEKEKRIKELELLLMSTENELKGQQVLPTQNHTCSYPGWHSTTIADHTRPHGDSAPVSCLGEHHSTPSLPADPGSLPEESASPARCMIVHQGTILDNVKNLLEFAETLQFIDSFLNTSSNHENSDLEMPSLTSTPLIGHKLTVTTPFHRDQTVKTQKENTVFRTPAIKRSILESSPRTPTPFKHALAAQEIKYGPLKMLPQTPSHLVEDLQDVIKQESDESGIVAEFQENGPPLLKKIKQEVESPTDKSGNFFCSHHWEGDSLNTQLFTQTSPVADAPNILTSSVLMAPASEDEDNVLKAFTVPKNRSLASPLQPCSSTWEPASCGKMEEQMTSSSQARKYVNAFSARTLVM

Test [13] has as its target Nuclear respiratory factor 1 (Homo sapiens) (UniProt Q16656). Nature of the test: ATG_NRF1_CIS: Attagene CIS-FACTORIAL HepG2 Assay for human Nuclear Respiratory Factor 1 (NRF1) Orphan Gene (AID 2282987; active means hit-call score of the fitted dose curve at least 0.9, where 1 is the maximum; inactive means score below 0.9). The note with it: HepG2 NRF1 cis-element reporter, Attagene multiplex; actives raise or lower the signal. Summed up: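 Fluorescence intensity of labelled reporter cDNA fragments, resolved by capillary electrophoresis, served as readout for NRF1 cis-element activity. Transiently transfected HepG2 cells were dosed for 24 hours; activity in either direction was fitted against DMSO negative control.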

Test [14] addresses Estrogen receptor (Homo sapiens) (UniProt P03372). Put plainly: ATG_ERa_TRANS: Attagene TRANS-FACTORIAL HepG2 Assay for human Estrogen Receptor alpha (ERa) (AID 2282970). Conditions: HepG2 Attagene TRANS ERa GAL4 reporter, mRNA. Summed up:
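Transfected HepG2 cells carrying GAL4-UAS-driven reporter units were dosed for 24 hours. Total RNA was reverse-transcribed, reporter sequences PCR-amplified, FAM-labelled, HpaI-digested and resolved by capillary electrophoresis. Increases over DMSO control defined activity.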

Test [15] addresses Steroid hormone receptor ERR1 (Homo sapiens) (UniProt P11474). Put plainly: ATG_ERRa_TRANS: Attagene TRANS-FACTORIAL HepG2 Assay for human Estrogen-Related Receptor alpha (ERRa) (AID 2282971). The note with it: HepG2 Attagene TRANS reporter, ERRa transactivation. Summed up:
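HepG2 cells were transiently transfected with multiple GAL4-UAS reporter units, then dosed with compound for 24 h. Total RNA was reverse-transcribed, reporter cDNA PCR-amplified and fluorescently labelled, and fragments resolved by capillary electrophoresis; induction was compared with DMSO.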

Test [16] has as its target X-box-binding protein 1 (Homo sapiens) (UniProt P17861). Put plainly: ATG_Xbp1_CIS: Attagene CIS-FACTORIAL HepG2 Assay for human X-box Binding Protein 1 (XBP1) (AID 2282972; active means hit-call score of the fitted dose curve at least 0.9, where 1 is the maximum; inactive means score below 0.9). Conditions: HepG2 XBP1 cis-element reporter, Attagene multiplex; actives raise or lower the signal. An outline of the steps:
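Human hepatoma HepG2, cis-element reporter system, 24 h treatment; mRNA quantified by RT-PCR/CE fluorescence; fit relative to DMSO.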

Test [17] deals with Bile acid receptor (Homo sapiens) (UniProt Q96RI1). Nature of the test: ATG_FXR_TRANS: Attagene TRANS-FACTORIAL HepG2 Assay for Farnesoid X Receptor (FXR) (AID 2282979).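 Further: hits raise reporter mRNA above DMSO so AC50 marks FXR activation.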 Conditions: HepG2 Attagene TRANS FXR-GAL4 reporter transcription. An outline of the steps: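 Chimeric FXR-GAL4 activity in transiently transfected human HepG2 liver cells is scored as induction of reporter mRNA after 24 h of dosing. Detection uses RT-PCR with fluorescent labelling and capillary electrophoresis, with DMSO serving as baseline.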

For test [18], the target named is Nuclear receptor subfamily 4 group A member 2 (Homo sapiens) (UniProt P43354). Nature of the test: ATG_NURR1_TRANS: Attagene TRANS-FACTORIAL HepG2 Assay for human Nuclear Receptor Related Protein 1 (NURR1) (AID 2282985). The note with it: HepG2 Attagene TRANS reporter, mRNA readout. Summed up:
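Chimeric NR-Gal4 proteins were expressed in human HepG2 cells bearing GAL4-UAS reporter units, and induced reporter mRNA was quantified 24 h post-dosing by RT-PCR and capillary electrophoresis.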

In test [19] the target is Estrogen-related receptor gamma (Homo sapiens) (UniProt P62508). Put plainly: ATG_ERRg_TRANS: Attagene TRANS-FACTORIAL HepG2 Assay for human Estrogen-Related Receptor gamma (ERRg) (AID 2282977).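 Further: hits increase reporter signal over DMSO so potencies reflect activators.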 Conditions: HepG2 Attagene TRANS reporter, ERRg transactivation. An outline of the steps:
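Readout: fluorescent reporter-mRNA fragments resolved by capillary electrophoresis after RT-PCR and HpaI cut. Cells: transiently transfected HepG2 carrying GAL4-UAS reporters driven by exogenous NR-Gal4 chimeras, dosed 24 h. Activity fitted upward relative to DMSO baseline.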

Records with an inconclusive call do not appear. Calls of active or inactive are those of the source. How the source made its calls, unless noted: active means hit-call score of the fitted dose curve at least 0.9, where 1 is the maximum; inconclusive means response in the unintended direction; inactive means score below 0.9.

Glucocorticoid receptor (Homo sapiens), sequence (P04150 whole entry, looked up, the tested form may be a part): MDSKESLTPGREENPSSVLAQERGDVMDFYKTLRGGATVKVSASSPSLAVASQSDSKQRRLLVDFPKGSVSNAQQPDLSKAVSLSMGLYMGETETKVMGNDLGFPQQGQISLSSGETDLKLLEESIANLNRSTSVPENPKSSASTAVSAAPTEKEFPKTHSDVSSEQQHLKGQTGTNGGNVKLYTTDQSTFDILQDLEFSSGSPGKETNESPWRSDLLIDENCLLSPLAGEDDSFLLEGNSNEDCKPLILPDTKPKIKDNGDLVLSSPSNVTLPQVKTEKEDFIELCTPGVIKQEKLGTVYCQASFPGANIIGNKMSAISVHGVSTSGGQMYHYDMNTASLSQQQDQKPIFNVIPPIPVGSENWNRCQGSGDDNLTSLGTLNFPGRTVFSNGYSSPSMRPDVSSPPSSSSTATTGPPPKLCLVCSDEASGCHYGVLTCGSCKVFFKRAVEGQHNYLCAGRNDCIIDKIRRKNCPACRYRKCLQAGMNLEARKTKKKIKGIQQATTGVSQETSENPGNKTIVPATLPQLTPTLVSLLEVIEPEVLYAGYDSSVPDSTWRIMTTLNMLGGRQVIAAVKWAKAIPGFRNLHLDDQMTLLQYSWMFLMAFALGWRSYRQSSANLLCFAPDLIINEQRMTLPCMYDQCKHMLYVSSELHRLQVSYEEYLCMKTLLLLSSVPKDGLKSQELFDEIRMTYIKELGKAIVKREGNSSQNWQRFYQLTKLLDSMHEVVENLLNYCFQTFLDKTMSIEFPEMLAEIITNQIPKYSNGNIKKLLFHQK
Nuclear receptor subfamily 4 group A member 2 (Homo sapiens), sequence (P43354 whole entry, looked up, the tested form may be a part): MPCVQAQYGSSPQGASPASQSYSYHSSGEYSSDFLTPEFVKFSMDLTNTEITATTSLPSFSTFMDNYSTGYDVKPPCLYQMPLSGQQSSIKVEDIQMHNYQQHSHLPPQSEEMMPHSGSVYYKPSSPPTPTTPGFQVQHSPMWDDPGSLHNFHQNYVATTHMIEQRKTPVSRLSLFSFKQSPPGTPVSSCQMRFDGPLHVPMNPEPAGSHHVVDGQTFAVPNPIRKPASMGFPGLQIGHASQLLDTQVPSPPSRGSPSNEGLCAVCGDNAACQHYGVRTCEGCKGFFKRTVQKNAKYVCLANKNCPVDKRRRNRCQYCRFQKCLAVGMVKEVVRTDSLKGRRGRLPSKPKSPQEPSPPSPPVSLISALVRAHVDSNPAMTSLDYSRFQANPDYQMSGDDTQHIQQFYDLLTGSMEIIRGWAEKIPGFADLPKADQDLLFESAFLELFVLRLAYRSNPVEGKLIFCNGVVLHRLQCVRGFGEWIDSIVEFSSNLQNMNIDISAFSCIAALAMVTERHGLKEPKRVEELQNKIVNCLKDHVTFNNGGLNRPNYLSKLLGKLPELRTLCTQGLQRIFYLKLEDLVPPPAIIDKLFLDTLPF
Estrogen receptor (Homo sapiens), sequence (P03372 whole entry, looked up, the tested form may be a part): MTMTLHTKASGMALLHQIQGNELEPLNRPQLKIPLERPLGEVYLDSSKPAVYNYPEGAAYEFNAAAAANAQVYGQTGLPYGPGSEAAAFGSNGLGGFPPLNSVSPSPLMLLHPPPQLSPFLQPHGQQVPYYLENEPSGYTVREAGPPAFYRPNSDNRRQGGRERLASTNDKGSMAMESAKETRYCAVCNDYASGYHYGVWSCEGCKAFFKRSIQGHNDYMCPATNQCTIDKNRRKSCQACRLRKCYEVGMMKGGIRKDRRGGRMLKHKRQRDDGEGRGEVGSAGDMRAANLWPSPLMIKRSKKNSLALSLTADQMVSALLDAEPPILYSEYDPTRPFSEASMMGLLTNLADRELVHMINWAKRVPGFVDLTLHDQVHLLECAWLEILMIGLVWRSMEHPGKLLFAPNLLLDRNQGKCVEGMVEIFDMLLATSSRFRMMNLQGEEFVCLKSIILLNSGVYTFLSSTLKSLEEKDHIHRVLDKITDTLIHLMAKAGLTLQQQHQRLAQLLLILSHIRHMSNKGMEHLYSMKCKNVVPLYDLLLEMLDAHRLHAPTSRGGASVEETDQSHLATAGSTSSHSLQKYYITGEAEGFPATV
Nuclear respiratory factor 1 (Homo sapiens), sequence (Q16656 whole entry, looked up, the tested form may be a part): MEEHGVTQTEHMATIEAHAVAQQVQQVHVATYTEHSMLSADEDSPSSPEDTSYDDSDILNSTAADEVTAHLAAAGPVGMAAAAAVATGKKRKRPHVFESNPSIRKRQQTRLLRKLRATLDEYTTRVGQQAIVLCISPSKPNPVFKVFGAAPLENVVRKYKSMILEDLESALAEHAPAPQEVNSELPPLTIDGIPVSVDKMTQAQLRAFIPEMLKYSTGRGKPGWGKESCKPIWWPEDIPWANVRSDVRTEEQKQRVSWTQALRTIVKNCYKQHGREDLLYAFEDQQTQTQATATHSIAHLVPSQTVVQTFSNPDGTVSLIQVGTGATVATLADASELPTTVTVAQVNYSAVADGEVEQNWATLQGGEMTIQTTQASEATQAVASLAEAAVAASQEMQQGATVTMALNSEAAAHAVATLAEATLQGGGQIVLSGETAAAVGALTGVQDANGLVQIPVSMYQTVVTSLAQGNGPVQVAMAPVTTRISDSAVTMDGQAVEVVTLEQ
Oxysterols receptor LXR-alpha (Homo sapiens), sequence (Q13133 whole entry, looked up, the tested form may be a part): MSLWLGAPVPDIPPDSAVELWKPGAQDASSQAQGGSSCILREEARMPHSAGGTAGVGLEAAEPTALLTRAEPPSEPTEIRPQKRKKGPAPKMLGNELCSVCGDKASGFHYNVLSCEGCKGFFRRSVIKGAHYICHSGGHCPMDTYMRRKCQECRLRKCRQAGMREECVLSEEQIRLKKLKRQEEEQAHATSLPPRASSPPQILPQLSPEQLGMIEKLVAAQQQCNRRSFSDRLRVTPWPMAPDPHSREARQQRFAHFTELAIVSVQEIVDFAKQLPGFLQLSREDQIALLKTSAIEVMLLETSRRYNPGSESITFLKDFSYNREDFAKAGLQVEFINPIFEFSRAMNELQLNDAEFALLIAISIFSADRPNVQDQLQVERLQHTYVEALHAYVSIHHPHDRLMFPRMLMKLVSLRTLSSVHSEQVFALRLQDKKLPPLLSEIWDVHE
Estrogen-related receptor gamma (Homo sapiens), sequence (P62508 whole entry, looked up, the tested form may be a part): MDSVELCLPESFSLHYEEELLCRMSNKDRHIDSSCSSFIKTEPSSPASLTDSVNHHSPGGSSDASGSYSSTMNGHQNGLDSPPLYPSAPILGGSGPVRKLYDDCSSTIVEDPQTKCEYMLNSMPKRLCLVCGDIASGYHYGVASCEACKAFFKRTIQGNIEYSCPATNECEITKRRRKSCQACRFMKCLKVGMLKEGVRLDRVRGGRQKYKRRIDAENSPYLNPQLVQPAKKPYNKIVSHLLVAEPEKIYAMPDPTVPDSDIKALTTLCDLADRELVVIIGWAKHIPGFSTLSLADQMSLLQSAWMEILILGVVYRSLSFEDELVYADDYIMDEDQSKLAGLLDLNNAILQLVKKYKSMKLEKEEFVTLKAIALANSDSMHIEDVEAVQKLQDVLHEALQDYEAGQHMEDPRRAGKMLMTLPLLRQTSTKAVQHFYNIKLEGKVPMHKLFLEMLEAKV
Steroid hormone receptor ERR1 (Homo sapiens), sequence (P11474 whole entry, looked up, the tested form may be a part): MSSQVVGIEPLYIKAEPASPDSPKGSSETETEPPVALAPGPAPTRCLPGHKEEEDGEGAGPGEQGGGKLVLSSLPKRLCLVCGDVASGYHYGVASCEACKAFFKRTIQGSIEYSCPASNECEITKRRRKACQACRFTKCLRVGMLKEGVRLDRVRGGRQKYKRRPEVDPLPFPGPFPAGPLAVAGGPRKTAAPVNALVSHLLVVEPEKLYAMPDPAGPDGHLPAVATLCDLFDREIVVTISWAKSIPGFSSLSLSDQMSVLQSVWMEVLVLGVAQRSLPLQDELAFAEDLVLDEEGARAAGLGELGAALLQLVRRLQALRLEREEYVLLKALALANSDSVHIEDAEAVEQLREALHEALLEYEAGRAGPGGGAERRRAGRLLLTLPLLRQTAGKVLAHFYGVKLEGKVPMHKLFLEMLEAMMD

On to `O=C(O)C(=O)O`, for which the compound was called inactive in [1], in test [2], in [3], in test [4], in test [5] and in test [6]. The compound was called inactive in [7], in [8], in [9], in test [10], in test [11] and in test [12]. In addition, the call in test [13] was inactive.
Regarding `O=C(F)C(F)(F)C(F)(F)C(F)(F)C(F)F`, the compound was called inactive in test [1], in test [2], in test [3], in [14], in test [15] and in [16]. In addition, the compound was classed as inactive in test [5], in test [6], in test [17], in test [7], in test [8] and in [9]. Moreover, the compound was classed as inactive in [10], in test [11], in test [18], in test [12] and in test [13].
For the compound `NCc1cccc(CN)c1`, the outcome in [1], in test [2], in [3], in test [4], in [16] and in test [5] was inactive. The call in [6], in [17], in test [7], in test [10], in test [11] and in test [18] was inactive. For the same compound, the compound was called inactive in test [12] and in test [13].
A word on the AC50: it is the concentration giving half of the maximal activity seen. For `COC(O)c1ccccc1` (stereo not given), the compound was classed as inactive in test [1], in test [2], in [3], in test [15], in test [16] and in [5]. Also, the compound was classed as inactive in test [19], in test [6], in [17], in test [9], in test [10] and in test [11]. The outcome in test [12] and in test [13] was inactive. For the same compound, the concentration at half-maximal activity (AC50) in test [14] was 56.7 µM (active).
As to `C=CC(F)(F)C(F)(F)C(F)(F)C(F)(F)F`, the outcome in test [1], in test [2], in [3], in test [4], in test [16] and in test [5] was inactive. Also, the compound was classed as inactive in test [19], in test [17], in [8], in [9], in test [10] and in test [18]. Besides, the call in [12] and in [13] was inactive.
Consider `CC(=O)Nc1ccc(S(N)(=O)=O)cc1`, for which the compound was classed as inactive in test [1], in [2], in test [3], in test [14], in test [15] and in [16]. The outcome in [5], in [6], in test [17], in [7], in [8] and in [9] was inactive. Also, the result in test [10], in [11], in [12] and in test [13] was inactive.
On to `CC[N+](CC)(CC)Cc1ccccc1`, for which the result in test [1], in test [2], in test [3], in [4], in [15] and in test [16] was inactive. Besides, the compound was called inactive in test [5], in test [19], in test [6], in test [17], in test [7] and in test [9]. In addition, the call in test [10], in test [11], in test [12] and in test [13] was inactive.
